PubChem BioAssay AID504523 (Broad Institute, 2011)
In all, about 340,000 compounds went through this assay and about 490 (0.14%) were called active. Rule as the data show it: active = inhibition above about 12%; inconclusive = no clear call, values can overlap the other calls; inactive = below about 7.3%. This excerpt belongs to a sample that is enriched for actives.

molecular target: Kelch-like ECH-associated protein 1 (Homo sapiens) (UniProt Q14145); assay: Keap1-Nrf2 protein-protein interaction inhibitors, primary screen, biochemical, fluorescence polarization, single point (AID 504523); settings: Keap1 Kelch-Nrf2 peptide fluorescence polarization, 1536-well; at 9.4 µM; stronger effect = higher value;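 also: human Keap1 Kelch domain with fluorescein labeled Nrf2 9mer peptide probe; 0% = neutral control wells and 100% = peptide positive control; higher means more block of Keap1 binding to Nrf2 peptide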
Sequence (Q14145 whole entry, looked up, the tested form may be a part): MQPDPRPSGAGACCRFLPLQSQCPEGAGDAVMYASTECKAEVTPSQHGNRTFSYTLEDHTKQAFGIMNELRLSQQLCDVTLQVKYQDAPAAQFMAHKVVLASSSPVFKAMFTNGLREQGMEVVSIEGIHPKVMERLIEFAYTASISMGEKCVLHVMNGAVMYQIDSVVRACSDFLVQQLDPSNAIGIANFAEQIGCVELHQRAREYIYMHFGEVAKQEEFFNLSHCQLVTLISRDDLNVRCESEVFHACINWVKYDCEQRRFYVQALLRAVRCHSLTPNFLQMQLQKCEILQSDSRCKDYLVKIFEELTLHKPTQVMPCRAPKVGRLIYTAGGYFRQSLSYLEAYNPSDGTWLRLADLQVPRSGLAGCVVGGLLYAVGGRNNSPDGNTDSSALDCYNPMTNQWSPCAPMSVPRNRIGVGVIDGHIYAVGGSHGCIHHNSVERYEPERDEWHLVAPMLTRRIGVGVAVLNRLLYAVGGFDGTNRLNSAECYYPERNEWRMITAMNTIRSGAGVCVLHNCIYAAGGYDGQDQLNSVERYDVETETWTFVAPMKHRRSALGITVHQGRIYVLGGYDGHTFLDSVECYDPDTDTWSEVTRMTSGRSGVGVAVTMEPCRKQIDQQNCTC

inhibition, active:
CCCC1OC23CCCCC2C(C#N)(C#N)C1(C#N)C(=N)O3 (configuration not stated) 20.6%
CC1(C)CC(=O)C(N=Nc2c(F)cccc2F)=C(O)C1 37.8%
CN1C(=O)c2cccc3c(N)ccc(c23)C1=O 16.4%

inhibition, inactive:
Cc1ccc(NC(=O)CSc2sc3c(O)cc(=O)[nH]c3c2C#N)cc1C -7.74%
Cc1nnc(SC(C)C(=O)Nc2ccc(S(=O)(=O)NC3CCCCC3)cc2)s1 (configuration not stated) -0.0585%
COc1ccc(C(C(=O)NC(C)(C)C)N(Cc2ccc(F)cc2)C(=O)CCC(=O)Nc2cc(C)on2)cc1 (configuration not stated) 6.66%
O=S(=O)(c1cccs1)N1CCN(CCOc2ccccc2)CC1 -5.25%
C=CCn1c(SCc2cccc(F)c2)nc2cc(C(=O)N3CCC(C(N)=O)CC3)ccc2c1=O -4.14%
COc1ccc(N2C(=O)C(O)C2c2ccc(C)cc2)cc1 (configuration not stated) -3.41%
COc1cc(OC)cc(C(=O)NCCCn2ccnc2)c1 -6.37%
COC(=O)c1sc(N)c(C(=O)OC)c1COC(=O)CNS(=O)(=O)c1ccc(C)cc1 2.32%
COc1ccc(Cl)cc1NC(=O)CN(C)C(=O)c1ccc2n[nH]nc2c1 0.863%
CCCN(CC(=O)Nc1ccccc1OC)C(=O)CCC(=O)c1ccc(F)cc1 -3.76%
CCOC(=O)CC(NC(=O)C1c2ccccc2Oc2ccccc21)c1ccc(C)cc1 (configuration not stated) -0.485%
CC(=O)Nc1ccc(S(=O)(=O)NNC(=O)CCc2ccccc2)cc1 -9.19%
O=C1CCCCC1Sc1ccc(Cl)cc1[N+](=O)[O-] (configuration not stated) 1.45%
COc1cc(NS(=O)(=O)c2ccc(NC(=O)CN3C(=O)c4ccccc4C3=O)cc2)ncn1 -2.44%
CC(C)C[C@H](NC(=O)C1CCC(CNC(=O)[C@@H]2CCCN2C(=O)OC(C)(C)C)CC1)C(=O)O (some centres not stated) 0.427%
COc1ccccc1NC(=O)CSc1nnc(Cn2nnc(-c3ccccc3)n2)n1-c1ccccc1 0.652%
O=C(/C=C/c1cc2c(cc1Br)OCO2)NCc1ccc(Cl)cc1 -0.718%
COc1ccc(S(=O)(=O)Nc2ccccc2C(=O)N2CCCC2)cc1C -0.35%
COc1ccc(CCNCC(O)Cn2ccc3ccccc32)cc1OC (configuration not stated) -7.66%
